Most compounds without a hit are left out; they make up all but 2.9% or so of the library.
FBA Mtb inh = Mtb fructose-bisphosphate aldolase inhibition; purified M. tuberculosis FBA, fluorescence read-out; actives 2.3% (n = 360,000); AID 588726; inhibition, % at 1 µM; in the data active means inhibition above about 27%;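 further: 0% = vehicle and 100% = reference inhibitor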
Target sequence (P9WQA3 whole entry, looked up): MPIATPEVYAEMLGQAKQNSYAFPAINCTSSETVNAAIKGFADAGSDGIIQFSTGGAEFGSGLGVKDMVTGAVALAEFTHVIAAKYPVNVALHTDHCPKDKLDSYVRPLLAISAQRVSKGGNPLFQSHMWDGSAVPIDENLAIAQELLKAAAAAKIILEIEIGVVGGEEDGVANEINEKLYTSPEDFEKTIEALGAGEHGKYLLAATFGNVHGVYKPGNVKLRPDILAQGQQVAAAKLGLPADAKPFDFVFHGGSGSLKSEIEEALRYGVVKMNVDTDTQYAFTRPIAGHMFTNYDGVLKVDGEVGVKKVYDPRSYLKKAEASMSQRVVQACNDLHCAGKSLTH
Mtb hypoxia rep = reduces hypoxia-regulated biosensor signal in M. tuberculosis; M. tuberculosis hypoxia-regulated fluorescent reporter, fluorescence; fluorescence inhibition, % (no concentration beside the values); actives 0.1% (n = 300,000); AID 1159583; in the data active means fluorescence inhibition mostly above about 23%, no sharp cut-off; inactive means mostly below about 17%
FadD28 FP inh = M. tuberculosis FadD28 bisubstrate binding inhibition; FadD28 bisubstrate probe binding, fluorescence polarization; inhibition, % at 12.5 µM; actives 0.22% (n = 360,000); AID 588549; in the data active means inhibition above about 8.5%, passing the limit was not always enough
BioA inh = BioA (M. tuberculosis) enzyme inhibition | purified M. tuberculosis BioA enzyme, plate reader | inhibition, % at 9.99 µM | actives 0.096% (n = 360,000) | AID 602481; in the data active means inhibition above about 40%
GDH-TPI inh = inhibits GDH-TPI coupling enzymes, artifact for Mtb FBA screen | GDH-TPI coupled enzyme counterscreen, NADH absorbance | inhibition, % at 4.8 µM | actives 1.2% (n = 360,000); in the data active means inhibition above about 30%;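 further: 0% = DMSO wells and 100% = wells lacking the enzyme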
Numbers without * were called inactive; . = no result shown; + = active, no number.

SMILES | FBA Mtb inh | Mtb hypoxia rep | FadD28 FP inh | BioA inh | GDH-TPI inh
COc1ccc(/C(C#N)=C/c2ccccn2)cc1 | 24 | . | -5 | 1 | 32*
COC(=O)C[C@@H]1C[C@@H]2c3cc(NC(=O)NC4CCCC4)ccc3O[C@@H]2[C@H](CO)O1 | . | . | . | 0 | .
CCCC(=O)Nc1ccc2c(c1)C(=O)N(C)[C@@H]1CC[C@@H](CC(=O)NCc3ccccc3Cl)O[C@@H]1CO2 | . | . | . | 0 | .
O=C(N[C@@H]1CC[C@H](CCn2cc(-c3ccccn3)nn2)O[C@H]1CO)c1cccnc1 | . | . | . | 0 | .
Cn1nc([N+](=O)[O-])c(C(C#N)c2ccccn2)c(Cl)c1=O (stereo not given) | -1 | 22 | 1 | . | 12
O=C(c1ccccc1)c1ccc(N2CCOCC2)cc1 | 3 | . | -1 | . | 38*
O=C(O)C1CCN(C(=O)COc2ccc3c(c2)oc(=O)c2ccccc23)CC1 | 138* | . | -4 | -1 | 11
N#C[C@H]1[C@@H](c2ccc(C#CC3(O)CCCC3)cc2)[C@H](CO)N1C(=O)C1CC1 | . | . | . | -3 | .
COc1ccc(NC(=O)C2CC(=O)N/C(=N/N=C/c3ccco3)S2)cc1 (stereo not given) | -2 | . | -3 | 0 | 45*
O=C(Nc1ccc(S(=O)(=O)NC2=NCCCCC2)cc1)c1cccs1 | -1 | 30* | -1 | 1 | 1
Cc1ccc(-c2nnc(Nc3ccc(CC(N)=O)cc3)c3ccccc23)cc1S(=O)(=O)NCC1CCCO1 (stereo not given) | 4 | -4 | -1 | . | 32*
COc1cc(/C=N/Nc2nc(N3CCCC3)nc(N3CCCC3)n2)ccc1O | 5 | . | -1 | -2 | 35*
CCCCNC(=O)c1ccc2c(SCC(=O)O)c3c(nc2c1)CCCC3 | 1 | 4 | -2 | 1 | -3
C=CCn1c(SCCN2C(=O)c3ccccc3C2=O)nc2scc(-c3ccc(F)cc3)c2c1=O | 4 | 11 | -1 | . | -3
CCCNC(=O)C[C@H]1CC[C@@H]2[C@@H](COc3ccc(NC(=O)c4ccccc4)cc3C(=O)N2C)O1 | . | . | . | 2 | .
Cc1ccc(-n2ccc(=O)c(C(=O)Nc3ccc(S(=O)(=O)Nc4nccc(C)n4)cc3)n2)cc1 | -4 | 19 | 1 | -1 | 35*
CCOC(=O)c1oc2ccc3c(c2c1C)C(=O)CC1(CCN(C(=O)OCC)CC1)O3 | 7 | . | -4 | 1 | -3
Cc1ccccc1C=N/N=C1/NC(=O)CCS1 | . | 11 | . | . | .
Cc1ccsc1CNS(=O)(=O)c1ccc(F)cc1 | 2 | 5 | -2 | -1 | -8
Cc1cc(C)nc(NC(=O)c2cnc3sccn3c2=O)n1 | 4 | 6 | -4 | 1 | 46*
O=[N+]([O-])c1ccc(-c2ccc(C=Nc3c(-c4ccco4)nc4ccccn34)o2)c(Cl)c1 | . | 4 | . | . | .
Oc1ccc(/C=N/Nc2cc(N3CCOCC3)nc(N3CCOCC3)n2)cc1 | 2 | . | -2 | 0 | 58*
COc1ccc2c(c1)c1ncn(Cc3ccco3)c(=O)c1n2C | 129* | 4 | -3 | . | 2
CCOc1ccc(CCNS(=O)(=O)c2c(C)nc3scc(C)n3c2=O)cc1OCC | -1 | 0 | 0 | -2 | 33*
C[C@@H]1CN([C@H](C)CO)C(=O)Cc2cc(NC(=O)CCC(F)(F)F)ccc2O[C@@H]1CN(C)Cc1ccc(C(F)(F)F)cc1 | . | . | . | 0 | .
SMILES | FBA Mtb inh | Mtb hypoxia rep | FadD28 FP inh | BioA inh | GDH-TPI inh
COc1ccc(NC(=O)N[C@@H]2CC[C@@H](CCn3cc(-c4ccccc4)nn3)O[C@H]2CO)cc1 | . | . | . | -1 | .
CCN(CC)c1ccc(C=NN(c2ccccc2)c2ccccc2)c(O)c1 | . | 9 | . | . | .
Cc1cc2[nH]c(=O)c(=O)[nH]c2cc1S(=O)(=O)NCC(C)c1ccccc1 (stereo not given) | 24 | . | -1 | 0 | 18
O=C(N/N=C/c1sc(=O)n(-c2ccccc2)c1Cl)c1ccccc1 | -4 | . | -1 | . | 31*
O=C(/C=C/c1cccs1)Nc1cccnc1 | -3 | -5 | -2 | . | 32*
C[C@@H]1CN([C@H](C)CO)C(=O)c2cc(/C=C/c3ccccc3)cnc2O[C@H]1CN(C)Cc1cncnc1 | . | . | . | -3 | .
Cc1ccccc1NC(=O)Cn1c(C)nc2ccc(NC(=O)C3CC3)cc2c1=O | -1 | -2 | 0 | -1 | 4
CSC[C@H](NC(=O)COc1cc2c(c3oc(=O)cc(C)c13)CCC(C)(C)O2)C(=O)O | + | 7 | -5 | 0 | 7
Cc1c(N2C(=O)/C(=C/c3ccc(N(C)C)cc3)N(C)C2=S)c(=O)n(-c2ccccc2)n1C | -19 | 40* | 0 | 1 | 9
CNC[C@@H]1Oc2ccc(NC(=O)Cc3cn(C)c4ccccc34)cc2C(=O)N([C@H](C)CO)C[C@@H]1C | . | . | . | -2 | .
O=C(O)CCn1c(-c2ccccn2)nc2ccccc21 | 27* | -9 | 1 | -1 | 0
NNC(=O)c1ccc2nc(-c3ccc(Br)cc3)cn2c1 | 11 | . | -11 | . | 2
CCCc1c(C(=O)N/N=C/c2ccc(C)o2)nnn1-c1nonc1N | 3 | . | -2 | -2 | 42*
O=C(Nc1nc2cc3c(cc2s1)OCCO3)c1cccs1 | 4 | 4 | 0 | . | 38*
CC(=O)C1C2c3ccccc3OC1(C)N=c1s/c(=C/c3cnn(C)c3)c(=O)n12 (stereo not given) | -4 | . | -1 | -1 | 38*
CCCN1CCN(CCCNC(=O)c2cc3c(=O)oc4ccc(C)cc4c3s2)CC1 | 6 | 8 | 0 | 1 | 8
CCc1c(C)c2cc(Cl)c(O)c(CN(CC)CC)c2oc1=O | + | 6 | -3 | 1 | 13
CCOC(=O)c1nc2sc(C)c(C)c2c(=O)[nH]1 | 126* | 4 | -3 | . | 14
COc1ccc(N2CCN(C(=O)C3CCN(S(=O)(=O)c4c(C)noc4/C=C/N(C)C)CC3)CC2)cc1 | -1 | 2 | 0 | 0 | 44*
COc1cccc(NC(=O)CN(C)C(=O)c2cc3c(s2)CCCC3)c1 | 3 | 16 | 1 | 0 | -1
O=C(NCc1cccs1)c1cnc2sccn2c1=O | 2 | 1 | 0 | 5 | 45*
CC(O)Cc1cc2ccccc2c(=O)o1 (stereo not given) | . | 6 | . | . | .
CC(C)CCNC(=O)c1cnn2c(C(F)(F)F)cc(-c3ccco3)nc12 | 8 | -3 | 0 | . | 22
O=C(Nc1cccc(-c2nc3ccccc3s2)c1)c1ccc2c(c1)OCO2 | 1 | 13 | -3 | 0 | 14
CCOC(=O)c1cc2nc(-c3ccccc3)cc(C)n2n1 | 8 | -3 | 0 | 0 | 7
O=c1c2ccccc2nc(/C=C/c2ccc(Br)cc2)n1CCO | 3 | 9 | -1 | 0 | 35*
O=C(NCCc1ccccc1)c1ccc(=O)[nH]c1 | 7 | 4 | 2 | . | 11
Cc1sc2ncnc(N3CCC(C(=O)Nc4nnc(SCc5ccccc5F)s4)CC3)c2c1C | 138* | 11 | 0 | . | 0

Source: PubChem
